In PubChem BioAssay (NCI):
The panel holds about 79,000 compounds, 15% with a hit somewhere; the sample as a whole holds those more often. Values without a mark were called inactive. The source made the active and inactive calls. Cut-off read from the data, not from the text of the source: active = growth inhibition above about 70%; inactive = the rest.

Assays:
[1] = NCI Yeast Anticancer Drug Screen. Data for the rad50 strain (AID 155);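 note: 0% = growth of vehicle-only cultures of the same strain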; conditions: S. cerevisiae rad50 strain growth inhibition; at 50.0 µM; hits give high values
How it was run: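 Vehicle-treated cultures provide the reference for the growth inhibition reported for compound-exposed, repair-deficient yeast.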

[2] = NCI Yeast Anticancer Drug Screen. Data for the mec2-1 strain (AID 157); conditions: S. cerevisiae mec2-1 strain, at 50.0 µM, hits give high values
How it was run: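 Strain: mec2-1 (DNA repair/cell cycle alteration). Compound exposure, then growth measured; inhibition expressed relative to vehicle.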

[3] = NCI Yeast Anticancer Drug Screen. Data for the sgs1 mgt1 strain (AID 161);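 note: 0% = growth of cultures given vehicle only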; conditions: S. cerevisiae sgs1 mgt1 strain, at 50.0 µM, hits give high values
How it was run: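 Genetically altered yeast, compound exposure, growth inhibition relative to vehicle.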

[4] = NCI Yeast Anticancer Drug Screen. Data for the cln2 rad14 strain (AID 165);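 note: 0% = growth equal to vehicle treated cultures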; conditions: S. cerevisiae cln2 rad14 strain, at 50.0 µM, hits give high values
How it was run: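 Compounds are applied to the cln2 rad14 yeast strain, and growth is then compared with that of vehicle-treated cultures to give inhibition.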

[5] = NCI Yeast Anticancer Drug Screen. Data for the bub3 strain (AID 167); conditions: S. cerevisiae bub3 mutant strain, at 50.0 µM, hits give high values
How it was run: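 Mutant yeast screening strain plus compound; vehicle-treated cultures serve as the 0% inhibition reference.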

[6] = NCI Yeast Anticancer Drug Screen. Data for the mlh1 rad18 strain (AID 175); conditions: S. cerevisiae mlh1 rad18 strain growth inhibition; at 50.0 µM; hits give high values
How it was run: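 Read-out is yeast growth inhibition, calculated against vehicle-only controls. The compound was applied to a strain engineered with DNA damage repair alterations.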

Cn1cnc(N)c1S(N)(=O)=O
growth inhibition [1]: -11.8% | growth inhibition [2]: 2.45% | growth inhibition [3]: 9.7% | growth inhibition [4]: -6% | growth inhibition [5]: -6.3% | growth inhibition [6]: 26.1%

Cn1c(Cl)cc2nc3ccccc3n2c1=O
growth inhibition [1]: 10.2% | growth inhibition [2]: 19.7% | growth inhibition [3]: -1% | growth inhibition [4]: -11.3% | growth inhibition [5]: 11.2% | growth inhibition [6]: 5.4%

S=c1[nH][nH]c(=S)c2[nH]cnc12
growth inhibition [1]: 1.6% | growth inhibition [2]: -3.1% | growth inhibition [3]: -5.55% | growth inhibition [4]: -18.4% | growth inhibition [5]: 2.2% | growth inhibition [6]: -0.4%

N#CC(NC12CC3CC(CC(C3)C1)C2)c1ccc2c(c1)OCO2 (stereo not given)
growth inhibition [1]: -14.9% | growth inhibition [2]: -5.6% | growth inhibition [3]: -20.9% | growth inhibition [4]: -17.1% | growth inhibition [5]: -47.8% | growth inhibition [6]: -44.4%

NC(=O)CCP(=O)(CCC(N)=O)CCC(N)=O
growth inhibition [1]: 3.8% | growth inhibition [2]: -2.3% | growth inhibition [3]: 1.2% | growth inhibition [4]: 0.8% | growth inhibition [5]: -2.95% | growth inhibition [6]: 2.4%

CC1=C(CO)C(=O)O[C@@H]([C@@H](C)[C@H]2CC[C@H]3[C@@H]4C[C@@H](O)[C@@]5(O)CC=CC(=O)[C@]5(C)[C@H]4CC[C@]23C)C1
growth inhibition [1]: -6.5% | growth inhibition [2]: -7.15% | growth inhibition [3]: -17.7% | growth inhibition [4]: -9.55% | growth inhibition [5]: -36.2% | growth inhibition [6]: -77.1%

OC(CNCCc1ccccc1)COc1cccc2ccccc12 (stereo not given)
growth inhibition [1]: 86.2% (active) | growth inhibition [2]: 92% (active) | growth inhibition [3]: 96.9% (active) | growth inhibition [4]: 98.5% (active) | growth inhibition [5]: 88% (active) | growth inhibition [6]: 97.2% (active)

COC(=O)/C=C/CCBr
growth inhibition [1]: -13% | growth inhibition [2]: -22.1% | growth inhibition [3]: -17.6% | growth inhibition [4]: -39.1% | growth inhibition [5]: -5.2% | growth inhibition [6]: -11.5%

COC(=O)/C(=N/NC(C)(C)C)C(C(=O)C=C(C)C)C(=O)C(=O)Nc1ccc(Cl)cc1C (stereo not given)
growth inhibition [1]: 2.2% | growth inhibition [2]: -1.55% | growth inhibition [3]: -11.2% | growth inhibition [4]: -28.9% | growth inhibition [5]: -0.7% | growth inhibition [6]: 0.8%

COc1ccc(N(C)C(=S)c2ccccc2)cc1
growth inhibition [1]: -49.5% | growth inhibition [2]: -11.7% | growth inhibition [3]: -15.4% | growth inhibition [4]: -37.5% | growth inhibition [5]: 0.45% | growth inhibition [6]: -10.9%

CC1CC(=O)Nc2ccccc2N1C(=O)C1CC1 (stereo not given)
growth inhibition [1]: -8.15% | growth inhibition [2]: -33.4% | growth inhibition [3]: -2.75% | growth inhibition [4]: 2.7% | growth inhibition [5]: -11.6% | growth inhibition [6]: -1.85%

CCCCN(CC)C(=O)C(=O)Cc1nc2ccc(C(=O)c3ccccc3)cc2[nH]c1=O
growth inhibition [1]: 17.3% | growth inhibition [2]: 2.45% | growth inhibition [3]: -4.2% | growth inhibition [4]: 17% | growth inhibition [5]: 4.2% | growth inhibition [6]: 2.4%

CCOC(=O)N1CCN(c2c(N)nc(C)[nH]c2=O)CC1
growth inhibition [1]: -49.6% | growth inhibition [2]: -20.9% | growth inhibition [3]: -55.3% | growth inhibition [4]: -14.8% | growth inhibition [5]: 19.1% | growth inhibition [6]: -58.5%

Cc1nnc2c3nccnc3c(Cl)nn12
growth inhibition [1]: 20.8% | growth inhibition [2]: 25% | growth inhibition [3]: 56.3% | growth inhibition [4]: 20.3% | growth inhibition [5]: 9% | growth inhibition [6]: 24.1%

COc1cc(-c2c(C)c(C)nc(OC)c2C#N)cc(OC)c1OC
growth inhibition [1]: -1.05% | growth inhibition [2]: -13.9% | growth inhibition [3]: -24% | growth inhibition [4]: -19.1% | growth inhibition [5]: -15.2% | growth inhibition [6]: -17.9%

CN(C)CCCNC=O
growth inhibition [1]: -30.2% | growth inhibition [2]: -10.9% | growth inhibition [3]: -26.2% | growth inhibition [4]: -11.2% | growth inhibition [5]: -0.45% | growth inhibition [6]: 23.6%

COc1ccccc1NC(=O)/C(Cc1nc2ccc([N+](=O)[O-])cc2[nH]c1=O)=N\NC(=O)C[N+](C)(C)C
growth inhibition [1]: 31.6% | growth inhibition [2]: 23.4% | growth inhibition [3]: 7.3% | growth inhibition [4]: -26.2% | growth inhibition [5]: 25.4% | growth inhibition [6]: 13.2%

CC(c1ccc2ccc3cccc4ccc1c2c34)C(C(=O)O)C(=O)O (stereo not given)
growth inhibition [1]: -0.85% | growth inhibition [2]: -15.8% | growth inhibition [3]: 8.6% | growth inhibition [4]: -7.15% | growth inhibition [5]: 0.75% | growth inhibition [6]: 5.7%

c1ccc(CNn2nnc3ccccc32)cc1
growth inhibition [1]: 16.6% | growth inhibition [2]: -14.4% | growth inhibition [3]: 7.25% | growth inhibition [4]: 3.15% | growth inhibition [5]: -2.95% | growth inhibition [6]: 21.9%

CCOC(=O)c1ccc(NC(=O)Nc2cccc(Cl)c2)cc1
growth inhibition [1]: -4.2% | growth inhibition [2]: 34.5% | growth inhibition [3]: 50% | growth inhibition [4]: -17.9% | growth inhibition [5]: 25.4% | growth inhibition [6]: 23.9%

C=C1[C@@H]([C@@]2(C)C=CC(=O)C(C)(C)[C@@H]2CC(=O)OC)CC[C@@]2(C)C(c3ccoc3)OC(=O)[C@H]3O[C@]132 (stereo not given in full)
growth inhibition [1]: -3.35% | growth inhibition [2]: -1.5% | growth inhibition [3]: 16.9% | growth inhibition [4]: 15.5% | growth inhibition [5]: 16.4% | growth inhibition [6]: -34.5%

CCN(CC)CCOc1ccccc1C(C)C
growth inhibition [1]: 14.6% | growth inhibition [2]: 7.5% | growth inhibition [3]: 17.1% | growth inhibition [4]: 19.5% | growth inhibition [5]: 4% | growth inhibition [6]: 25.1%

O=C(O)c1ccccc1N1C(=O)c2ccccc2C1=O
growth inhibition [1]: 4.95% | growth inhibition [2]: -33.2% | growth inhibition [3]: -4.1% | growth inhibition [4]: 8.2% | growth inhibition [5]: 11.2% | growth inhibition [6]: -1.55%

CCOc1ccccc1Nc1nc(C)c(C(=O)CC(=O)C(=O)Nc2ccccc2)s1
growth inhibition [1]: 45.9% | growth inhibition [2]: 5.4% | growth inhibition [3]: 28.2% | growth inhibition [4]: 9.45% | growth inhibition [5]: 29.9% | growth inhibition [6]: 12.9%

CC(C)(C)CC(C(=O)O)[Si](C)(C)C (stereo not given)
growth inhibition [1]: -4.55% | growth inhibition [2]: 7.1% | growth inhibition [3]: -1.65% | growth inhibition [4]: -1.25% | growth inhibition [5]: 2.9% | growth inhibition [6]: -9.7%

Oc1ccc(Cl)cc1CC(=S)N1CCOCC1
growth inhibition [1]: 11.1% | growth inhibition [2]: 1.3% | growth inhibition [3]: 0.45% | growth inhibition [4]: -10.4% | growth inhibition [5]: 3.4% | growth inhibition [6]: -3.9%

CN1C(C(=O)Nc2nccs2)=C(O)c2ccccc2S1(=O)=O
growth inhibition [1]: 2.15% | growth inhibition [2]: 7.35% | growth inhibition [3]: 19.9% | growth inhibition [4]: -11.2% | growth inhibition [5]: 7.05% | growth inhibition [6]: 21.6%

N#Cc1ccc[n+](Cc2c(Cl)cccc2Cl)c1
growth inhibition [1]: 6.6% | growth inhibition [2]: 28.9% | growth inhibition [3]: 23.2% | growth inhibition [4]: 5.8% | growth inhibition [5]: 20.6% | growth inhibition [6]: 44.1%

CC(C)OP(=O)(OC(C)C)C1C(P(=O)(OC(C)C)OC(C)C)C(F)(F)C1(F)F (stereo not given)
growth inhibition [1]: 11.4% | growth inhibition [2]: 10.9% | growth inhibition [3]: -7.35% | growth inhibition [4]: -2.65% | growth inhibition [5]: -2% | growth inhibition [6]: 14.3%

Nc1cc(=O)[nH]c(N2CCN(c3ccccc3)CC2)n1
growth inhibition [1]: 1.15% | growth inhibition [2]: -4.9% | growth inhibition [3]: -14.3% | growth inhibition [4]: 6.15% | growth inhibition [5]: 6.15% | growth inhibition [6]: 12.4%

CCOC(=O)C(SC(Cl)(S(=O)(=O)c1ccccc1)S(=O)(=O)c1ccccc1)C(=O)OCC
growth inhibition [1]: 2.1% | growth inhibition [2]: 10.1% | growth inhibition [3]: -4.75% | growth inhibition [4]: -8.75% | growth inhibition [5]: -13% | growth inhibition [6]: -14.6%

Nc1ncnc2c1ccn2Cc1c(Cl)cccc1Cl
growth inhibition [1]: 2.05% | growth inhibition [2]: -0.2% | growth inhibition [3]: 7.1% | growth inhibition [4]: -2.75% | growth inhibition [5]: 23.9% | growth inhibition [6]: 5.4%

CCC(CCC(=O)c1ccccc1)[N+](=O)[O-] (stereo not given)
growth inhibition [1]: -3.65% | growth inhibition [2]: -14.8% | growth inhibition [3]: -5.7% | growth inhibition [4]: -8.5% | growth inhibition [5]: 13.8% | growth inhibition [6]: 7.2%

O=S(=O)(O)c1cccc2ccc(O)cc12
growth inhibition [1]: -4.05% | growth inhibition [2]: -4.1% | growth inhibition [3]: -2.05% | growth inhibition [4]: -36.8% | growth inhibition [5]: -11.1% | growth inhibition [6]: 43.6%

Cc1ccc(C(=O)CC2=NC3NN(c4ccccc4)C(=O)C3=C2CC(=O)c2ccc(C)cc2)cc1 (stereo not given)
growth inhibition [1]: 38% | growth inhibition [2]: 2.4% | growth inhibition [3]: 4.55% | growth inhibition [4]: -13.1% | growth inhibition [5]: -9.05% | growth inhibition [6]: 45.3%

CCN(CC)c1ccccc1C
growth inhibition [1]: 21.1% | growth inhibition [2]: 9.9% | growth inhibition [3]: -5.2% | growth inhibition [4]: -4.95% | growth inhibition [5]: 2.25% | growth inhibition [6]: -0.2%

CN(CCc1ccccn1)/[N+]([O-])=N/O (tested in a mixture with another compound)
growth inhibition [1]: -30.8% | growth inhibition [2]: -36.9% | growth inhibition [3]: 4.15% | growth inhibition [4]: 11.2% | growth inhibition [5]: -3.35% | growth inhibition [6]: -4.65%

COC(=O)c1ccc(C(=O)OC)c2nc3cc(C)c(C)cc3nc12
growth inhibition [1]: -0.7% | growth inhibition [2]: 20.7% | growth inhibition [3]: 0.1% | growth inhibition [4]: -7.1% | growth inhibition [5]: 5.35% | growth inhibition [6]: 12%

COC1=C(C#N)C(c2ccccc2)CC(N)=N1 (stereo not given)
growth inhibition [1]: 1.55% | growth inhibition [2]: -11.1% | growth inhibition [3]: -10.1% | growth inhibition [4]: 2.1% | growth inhibition [5]: -1% | growth inhibition [6]: 20.4%

C=C(C)[C@@H]1CC[C@]2(C)CC[C@]3(C)[C@H](CC[C@@H]4[C@@]5(C)CC[C@H](OC(=O)c6ccccc6)C(C)(C)[C@@H]5CC[C@]43C)[C@@H]12
growth inhibition [1]: -7.6% | growth inhibition [2]: -16.6% | growth inhibition [3]: -26.4% | growth inhibition [4]: 2.9% | growth inhibition [5]: -0.65% | growth inhibition [6]: 0%
